Compound activity: PubChem, National Center for Advancing Translational Sciences (NCATS)
FBPA Giardia inh: blocks Giardia fructose-bisphosphate aldolase activity. purified Giardia FBPA. Potency, µM (series often up to 59.6 µM), for the others: at the top dose activity, negative = inhibition, most hits filed as inhibitors. 290,000 compounds, 0.71% hits. AID 2451; further: nearly all actives have a fitted effect of over 55% in size
Target sequence (A8B2U2 whole entry, looked up): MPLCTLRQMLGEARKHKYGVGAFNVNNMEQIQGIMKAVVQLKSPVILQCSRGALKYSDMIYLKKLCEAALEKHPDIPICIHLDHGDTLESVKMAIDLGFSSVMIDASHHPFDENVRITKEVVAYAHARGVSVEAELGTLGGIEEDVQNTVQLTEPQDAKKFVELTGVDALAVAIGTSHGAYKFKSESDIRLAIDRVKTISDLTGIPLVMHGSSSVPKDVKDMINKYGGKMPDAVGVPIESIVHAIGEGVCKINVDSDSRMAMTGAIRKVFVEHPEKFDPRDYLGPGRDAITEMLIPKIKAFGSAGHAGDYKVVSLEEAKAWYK
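40 nM FBPA preincubated 10 min at RT with compound (up to 57.5 uM final), then substrate plus GAPDH/TPI/NAD/arsenate coupling and diaphorase/resazurin added. Fluorescence read after 20 min at RT, 525/598 nm.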
LmPK inhibitor: LmPK (Leishmania mexicana) enzyme inhibition; Q27686; purified LmPK, Kinase-Glo ATP luminescence, 1 h; Potency, µM (titrated, usually from 57.5 µM), without a hit: at the top dose activity change, negative = inhibition, hits mostly inhibitors; 290,000 compounds, 0.37% hits
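Purified LmPK (0.1 nM) converted ADP (0.1 mM) to ATP with PEP (0.5 mM) in imidazole buffer pH 7.2 with KCl and MgCl2, 1 h at room temperature. ATP was read by Kinase-Glo luminescence; data normalized to uninhibited and no-enzyme controls.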
Sm TGR inh: S. mansoni TGR enzyme inhibition | 360,000 compounds, 3% hits | purified TGR, DTNB reduction, TNB absorbance 405 nm | Potency, µM (top dose mostly 114 µM), for the others: at the top dose activity change, negative = inhibition, actives largely listed as inhibitors | Q962Y6; further: nearly all actives have a fitted effect of over 60% in size
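TGR 20 nM + NADPH 100 uM (dispensed conc.), cpd preinc 15 min RT; start with NADPH (500 uM addition) then DTNB (15 mM addition). Kinetic TNB absorbance, 405 nm filter. Four-parameter Hill fit across titration.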
Tb PYK inh: T. brucei pyruvate kinase inhibition; Q57TT1; TbPYK enzyme, Kinase-Glo Plus ATP luminescence, 45 min; Potency, µM (top dose mostly 76.8 µM), without a hit: top-dose activity, negative = inhibition, hits mostly inhibitors; 410,000 compounds, 0.12% hits; further: nearly all actives have a fitted effect of over 50% in size
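Activity of T. brucei pyruvate kinase was followed by Kinase-Glo Plus luminescence after the enzyme reacted 45 min at room temperature with 130 uM ADP (final) and substrate. Test compounds were added before ADP at multiple concentrations.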
RE007 growth inh: less growth of the S. pombe RE007 Vpr strain. S. pombe RE007 Vpr strain, BacTiter-Glo ATP luminescence, 24 h. Potency, µM (doses to about 92.2 µM), inactives show at the top dose activity change, negative = less growth, actives largely listed as inhibitors. 360,000 compounds, 0.21% hits; active means well fitted falling curve with a large enough effect; inconclusive means small, poorly fitted or top-dose-only effect; inactive means no such curve, though single readings can be large or run the other way; further: nearly all actives have a fitted effect of over 50% in size
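Fission yeast RE007 carrying one integrated HIV-1 vpr copy, seeded at OD 0.01 in PMG+AL medium with 23 nL pinned compound. Grown 24 h at 30 degrees; viability read by BacTiter-Glo luminescence after 5 min.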
Active calls of the source: *; [ ] = remark or other dose. In the library only some 3.3% were active in any assay of this set; here they are far more common. Unless noted, the call rests on the fitted dose curve; in most records, active means well fitted curve in the direction sought with a large enough effect; inconclusive means small, poorly fitted or top-dose-only effect, or another doubt; inactive means no such curve, though single readings can be large; an effect the other way counts as inactive or inconclusive. On the % scale 0 is the no-effect control and ±100 the full control effect; potency means the concentration at half of the fitted maximal effect.

Screening O=C(NCC1CCCO1)c1nn2c(C(F)(F)F)cc(-c3ccc(Br)o3)nc2c1Br (stereo unspecified) returned FBPA Giardia inh -1%, LmPK inhibitor -1%, Sm TGR inh 16µM*, Tb PYK inh 1% and RE007 growth inh 9%.
Screening O=C(NCc1cccnc1)c1ccc(-c2ccc(Cl)cc2)o1 returned FBPA Giardia inh 1%, LmPK inhibitor -10%, Sm TGR inh 0%, Tb PYK inh 3% and RE007 growth inh -2%.
For COc1ccc(OC)c(Nc2nc(N)nc(CCl)n2)c1 the results were FBPA Giardia inh 0%, LmPK inhibitor -4%, Sm TGR inh 32µM*, Tb PYK inh -4% and RE007 growth inh 24%.
CCS(=O)(=O)c1cc([N+](=O)[O-])c(Sc2ccccc2NC(C)=O)s1 was read as FBPA Giardia inh -9%, LmPK inhibitor 7%, Sm TGR inh 2.8µM*, Tb PYK inh -33% and RE007 growth inh 8%.
For CCOCCOc1cc(NCc2ccccc2)c2ncn(C(C)C)c2c1 the results were Tb PYK inh 25% and RE007 growth inh -12%.
Screening CCCn1c(CC)nc([N+](=O)[O-])c1Sc1ccc(C)cc1 returned FBPA Giardia inh 1%, LmPK inhibitor 0%, Sm TGR inh -32%, Tb PYK inh -10% and RE007 growth inh 12%.
COC(=O)[C@]1(CC(C)C)N[C@H](c2ccc(-c3ccc(F)cc3)c(OC)c2)[C@@H]2C(=O)N(C)C(=O)[C@@H]21 was read as Sm TGR inh 20µM*, Tb PYK inh -10% and RE007 growth inh -6%.
For CCCCc1c(C)c(C#N)c2nc3ccccc3n2c1Cl the results were FBPA Giardia inh 5%, LmPK inhibitor 4% and Sm TGR inh 3.5µM*.
`COC(=O)CNC(=O)Cn1cnc2sc(C)c(S(=O)(=O)N3CCC(C)CC3)c2c1=O` gave FBPA Giardia inh -3%, LmPK inhibitor -1%, Sm TGR inh 1%, Tb PYK inh 1% and RE007 growth inh 12%.
`Cc1ccccc1CN1C[C@@H]2C[C@@H](c3cnc(N4CCOCC4)s3)N3CCC[C@@]23C1=O` gave FBPA Giardia inh -23%, LmPK inhibitor -2%, Sm TGR inh 16µM*, Tb PYK inh -5% and RE007 growth inh -1%.
`CC(=O)c1c(C)oc2c1C(=O)c1ccccc1C2=O` gave FBPA Giardia inh inconclusive, LmPK inhibitor -6%, Sm TGR inh 4%, Tb PYK inh -9% and RE007 growth inh inconclusive.
O=C(NCCCN1CCOCC1)c1ccccc1 was read as FBPA Giardia inh -18%, LmPK inhibitor -1%, Sm TGR inh -4%, Tb PYK inh -1% and RE007 growth inh 13%.
For Cn1cc(NC(=O)c2cc(NC(=O)c3cc(NC=O)cn3C)cn2C)cc1C(=O)NCCC(=N)N the results were FBPA Giardia inh inconclusive, LmPK inhibitor -2%, Sm TGR inh 14µM* and Tb PYK inh 1%.
`COc1ccccc1/C=N/OCc1cc(C(C)=O)ccc1OC` gave FBPA Giardia inh 5%, LmPK inhibitor 1%, Sm TGR inh 11µM*, Tb PYK inh -8% and RE007 growth inh 5%.
For O=C(NCc1ccc2c(c1)OCO2)c1cc(S(=O)(=O)N2CCCCC2)ccc1F the results were FBPA Giardia inh 3%, LmPK inhibitor 1%, Sm TGR inh 0%, Tb PYK inh -16% and RE007 growth inh -8%.
COc1cc(OC)c(C2CC(=O)N3CN(c4ccc(C)cc4)CSC3=C2C#N)cc1OC (stereo unspecified) was read as FBPA Giardia inh inconclusive, LmPK inhibitor 8%, Sm TGR inh 8.9µM*, Tb PYK inh 1.6µM* and RE007 growth inh -6%.
COc1cc(/C=C2/NC(=O)N(Cc3ccccc3F)C2=O)cc(OC)c1O was read as FBPA Giardia inh -24%, LmPK inhibitor 6%, Sm TGR inh 14µM*, Tb PYK inh inconclusive and RE007 growth inh 6%.
For CCOc1cc(/C=C2\C(=O)N(CCc3ccc(OC)c(OC)c3)C(C)=C2C(=O)OC)ccc1O the results were FBPA Giardia inh inconclusive, LmPK inhibitor 3%, Sm TGR inh 20µM*, Tb PYK inh -13% and RE007 growth inh 0%.
Screening O=C(COC(=O)CCS(=O)(=O)c1ccccc1)Nc1ccccc1 returned Sm TGR inh 8.9µM*, Tb PYK inh -13% and RE007 growth inh -3%.
For O=C(Nc1ccccc1C(=O)Nc1ccc(F)cc1)c1ccco1 the results were LmPK inhibitor -3%, Sm TGR inh -3%, Tb PYK inh -2% and RE007 growth inh -3%.
Screening O=C(c1nc2ccc(Cl)cn2c1CN1CCC[C@H]1CO)N1CCCCCCC1 returned LmPK inhibitor 1%, Sm TGR inh 45µM*, Tb PYK inh 1% and RE007 growth inh -5%.
Cc1nc2c(o1)C(=O)c1ccccc1C2=Nc1ccccc1 was read as Tb PYK inh -2% and RE007 growth inh 7.1µM*.
`COC(=O)Cn1c(CCS(=O)(=O)c2ccc(Cl)cc2)nc2ccccc21` gave FBPA Giardia inh 3%, LmPK inhibitor 3%, Sm TGR inh 6%, Tb PYK inh -1% and RE007 growth inh -1%.
For COc1cccc(CC(=O)Nc2cc(S(=O)(=O)N3CCOCC3)ccc2N2CCOCC2)c1 the results were FBPA Giardia inh 0%, LmPK inhibitor 6%, Sm TGR inh 9%, Tb PYK inh -2% and RE007 growth inh 8%.
Screening Cc1cccc(NP(=O)(Oc2ccccc2F)Oc2ccccc2F)c1C returned FBPA Giardia inh 5%, LmPK inhibitor 3%, Sm TGR inh 11%, Tb PYK inh 0% and RE007 growth inh 15%.
Screening Nc1ccccc1NC(=O)c1ccc(CNC(=O)OCc2cccnc2)cc1 returned FBPA Giardia inh 3%.
Screening O=C(CSc1ccsc1[N+](=O)[O-])NCc1ccco1 returned FBPA Giardia inh -9%, LmPK inhibitor 2%, Sm TGR inh -33%, Tb PYK inh -16% and RE007 growth inh -10%.
CN=c1sc(C(=O)Nc2cccc(Cl)c2)cc(=O)n1C was read as FBPA Giardia inh 1%, LmPK inhibitor 2%, Sm TGR inh -4%, Tb PYK inh 20µM* and RE007 growth inh 0%.
Cc1cc(NC(=O)C2CCN(S(=O)(=O)c3ccc(Br)s3)CC2)ccc1Br was read as Sm TGR inh 5% and Tb PYK inh 3%.
For CC(C)(C)N=C1C([N+](=O)[O-])=CC=C2C1=NC1(CCCCC1)N2O the results were FBPA Giardia inh inconclusive, LmPK inhibitor -25%, Sm TGR inh inconclusive, Tb PYK inh -10% and RE007 growth inh 23%.
Screening Cn1c(SC2=CS(=O)(=O)c3ccccc32)nc2ccccc21 returned FBPA Giardia inh 0%, LmPK inhibitor 2%, Sm TGR inh 40µM*, Tb PYK inh 3% and RE007 growth inh 4%.
